The source of these data is PubChem BioAssay AID463173 (ICCB-Longwood Screening Facility, Harvard Medical School, 2010).

Among all 52,000 compounds or so, about 4,300 (8.3%) were called active. The sample holds actives, similar compounds and a random draw of the others, so the mix is not that of the screen. Cut-off read from the data, not from the text of the source: active = survival mostly below about 52% (no sharp cut-off); inactive = mostly above about 56%.

For this experiment, the system named is DeltatarO mutant. The experiment is described as follows: growth inhibition of S. aureus wild type versus tarO mutant, primary screen, teichoic acid synthesis inhibitors, RN4220, OD600 (AID 463173). Conditions: OD600, 18 h, stronger effect = lower value, screened at 18.75 µg/mL (by protocol).
For the molecule `CCCCN(CC)CCNC(=O)CN1C(=O)COc2ccc(S(=O)(=O)N3CCOCC3)cc21`, the survival was 86% (inactive). Next, `COc1ccc(C(=O)Nc2nnc(S(=O)(=O)N(CC(C)C)c3ccc(C)cc3)s2)cc1OC`: 68% (inactive). The result for `COc1ccc(-n2nc(C(=O)Nc3ccc(C)cn3)c3c4ccccc4n(C)c3c2=O)cc1Cl` reads 98% (inactive). The result for `c1ccc(Cc2nnc(SCc3nc(-c4cccs4)no3)n2-c2ccccc2)cc1` reads 56% (inactive). Turning to `CCOc1ccc(S(=O)(=O)N2CCN(Cc3nc4ccc(C)cc4o3)CC2)cc1`, the survival was 73% (inactive). The result for `CCOC(=O)Cn1c(=N)n(CCOc2ccc(OC)cc2)c2ccccc21` reads 43% (active); that for `CCOc1ccc(C(=O)Nc2cccc(NC(=O)c3ccc(C(C)(C)C)cc3)c2)cc1Br`, 81% (inactive); that for `Cc1ccccc1NS(=O)(=O)c1ccc2[nH]cc(C(=O)NC(C)c3ccccc3)c(=O)c2c1` (stereo unspecified), 90% (inactive). Next, `O=C(CN1C(=O)C2(SCC(=O)N2c2cccc(Cl)c2)c2ccccc21)NC1CCCCC1` (stereo unspecified): 86% (inactive). The result for `O=C(CSc1nc(-c2ccc(F)cc2)[nH]c1-c1ccc(F)cc1)Nc1ccc2c(c1)OCCO2` reads 76% (inactive); that for `Cc1cccc(NC(=O)CCNS(=O)(=O)c2cccc3nonc23)c1`, 44% (active); that for `Cc1ccc(CCNC(=O)C(C)n2nc(C)c3c(C)n(-c4ccc(C)cc4)nc3c2=O)cc1` (stereo unspecified), 86% (inactive).

Consider `CCc1ccc(NC(=O)C(CC)n2nnc(C(=O)OC)c2C(=O)OC)cc1` (stereo unspecified), for which the survival is -3% (active). Next, `CCCNC(=O)CCSc1nc(-c2ccc3c(c2)OCO3)cc(C(F)(F)F)n1`: 68% (inactive); `Cc1ccc(Cn2ccnc2SCC(=O)Nc2nnc(C)s2)cc1`: 55% (inactive); `O=C(CSc1nc(-c2cccs2)nc2cc(=O)[nH]n12)Nc1cccc(C(F)(F)F)c1`: 94% (inactive). Consider `CN(Cc1ccccc1)c1nc(-c2ccc(F)cc2)cc(C(F)(F)F)n1`, for which the survival was 72% (inactive). The result for `O=C(Cn1c(=O)n(-c2ccc(Cl)cc2)c(=O)c2c3c(sc21)CCC3)c1ccc(F)cc1` reads 51% (inactive); that for `Cc1cccc(NC(=O)c2cc3c(=O)n(Cc4ccco4)ccc3nc2C)c1`, 87% (inactive).

As to `COc1ccc(C(=O)/C=C/c2cn(CC(O)CN3CCc4ccccc43)c3ccccc23)cc1` (stereo unspecified), the survival was 58% (inactive).

As to `COc1ccc(-n2ccnc(NCc3cccs3)c2=O)cc1`, the survival is 20% (active). The result for `O=C(O)C(Cc1c[nH]c2ccccc12)Nc1ncnc2c1oc1ccccc12` (stereo unspecified) reads 76% (inactive); that for `Cc1ccc(-c2nnc(Nc3cccc(O)c3)c3ccccc23)cc1S(=O)(=O)N1CCOCC1`, 78% (inactive); that for `CCn1cc(S(=O)(=O)c2cc(C)cc(C)c2)c(=O)c2cc(F)c(N3CCCC3)cc21`, 109% (inactive). Regarding `Cc1ccc(Cl)c2c1N[C@@H](c1ccc(C(=O)O)cc1)[C@H]1CC=C[C@@H]21`, the survival is -10% (active).

Turning to `Cc1ccc(-c2cc(C(=O)Oc3ccccc3)c3cccc(C)c3n2)cc1`, the survival is 50% (inactive). On to `COc1ccc(C(c2c(C)n(C)n(-c3ccccc3)c2=O)c2c(C)n(C)n(-c3ccccc3)c2=O)cc1O`, for which the survival was 84% (inactive).

For `CC1OC(Nc2ccc(OC(F)(F)F)cc2)C(O)C(O)C1O` (stereo unspecified), the survival was 84% (inactive). The result for `Cn1cc(C(=O)N2CCN(c3cccc(C(F)(F)F)c3)CC2)c2c3ccccc3n(C)c2c1=O` reads 20% (active).

`CC(=O)N1CCc2c(sc3c2c(=O)n(-c2ccccc2)c(=O)n3CC(=O)Nc2ccccc2)C1`: the survival was 91% (inactive).

Consider `C/C(Cc1ccccc1)=N\NC(=O)c1cc(C(C)(C)C)[nH]n1`, for which the survival was 101% (inactive). The result for `CCOc1ccc(C(C)C)cc1S(=O)(=O)Nc1cccc(-c2ccc(N3CCOCC3)nn2)c1` reads 87% (inactive); that for `COc1ccc(NS(=O)(=O)c2cc(-c3onc(C)c3C)ccc2C)c(OC)c1`, 89% (inactive).

In the case of `CCCCS(=O)(=O)CC(O)CSc1nc(-c2ccc(C)cc2)cc(-c2ccccc2)c1C#N` (stereo unspecified), the survival was 68% (inactive).

`COc1nc(Nc2ccc(C)cc2)nc(NC2CCCC2)n1`: the survival is 81% (inactive). Consider `Cc1ccc(OCCCn2c(-c3ccc(Cl)cc3)nc3ccccc3c2=O)cc1C`, for which the survival was 58% (inactive). The result for `CCN(CC)c1ccc(NC(=O)CN2C(=O)c3cccnc3Oc3ccccc32)c(C)c1` reads 116% (inactive); that for `COc1cccc(C(=O)N(Cc2cccc(Cl)c2)Cc2ccco2)c1`, 68% (inactive).

As for `Nc1nnc(CCc2ccccc2)s1`, the survival is 80% (inactive). The result for `CC1C(=O)N2CCCc3cc(S(=O)(=O)N4CCC(C(N)=O)CC4)cc1c32` (stereo unspecified) reads 0% (active). Next, `CC(=O)c1cccc(Nc2nc(-c3ccccc3Cl)nc3ccccc23)c1`: 38% (active). Next, `Cc1ccc(C(=O)COC(=O)c2cc(-c3ccc(Cl)cc3)nc3ccccc23)cc1`: 136% (inactive).

Take `CCc1nnc(NC(=O)c2c(O)c3ccccc3n(C)c2=O)s1`: the survival was -1% (active). The result for `N#C/C(=C/c1ccc(N2CCCCC2)o1)C(=O)NCCc1c[nH]c2ccccc12` reads 76% (inactive). The result for `CCCC(=O)NCCc1nc2ccccc2n1Cc1c(F)cccc1Cl` reads 69% (inactive); that for `CCc1ccc2oc(C(=O)Nc3cc(C)ccc3C)cc(=O)c2c1`, 52% (inactive); that for `CCOc1ccc(NC(=O)CSc2ccc3ccccc3n2)cc1`, 67% (inactive). Next, `Oc1ccccc1Nc1nc(-c2ccccc2)c2cc(Cl)ccc2n1`: 71% (inactive); `CC(=O)N1c2ccc(S(=O)(=O)N3CCCCCC3)cc2CC1C(=O)NCc1cccc(F)c1` (stereo unspecified): 65% (inactive); `CCOCCCNC(=O)C(c1ccc(OC)cc1)N(Cc1ccc2c(c1)OCO2)C(=O)c1ccccc1O` (stereo unspecified): 62% (inactive). On to `CCOC(=O)C1=C(CN2CCC(C(=O)OCC)CC2)NC(=O)NC1c1ccc(Cl)cc1` (stereo unspecified), for which the survival is 111% (inactive).

With `CSc1ccc(C2c3c(oc4ccc(F)cc4c3=O)C(=O)N2c2ccc(C)cn2)cc1` (stereo unspecified), the survival is 81% (inactive). Next, `CCOC(=O)c1cnc2c(Cl)c(Cl)ccc2c1Nc1ccc(N(C)C)cc1`: 80% (inactive); `Cc1cc(C)cc(NC(=O)CSc2nnc(COc3ccccc3Cl)o2)c1`: 12% (active). For the molecule `CCOc1ccc(-c2nnc(SCC(=O)c3ccccc3)n2-c2ccccc2)cc1`, the survival was 136% (inactive).

For `CC(=O)NNc1ncnc2c1cnn2-c1ccccc1`, the survival was 46% (active).

In the case of `CCOC(=O)COc1ccc(F)cc1C(=O)c1ccn2nc(-c3ccc(C)cc3)cc2n1`, the survival was 80% (inactive). Regarding `O=C(CCC(=O)N1CC2CCCN2c2ccccc21)NCc1ccccc1F` (stereo unspecified), the survival was 131% (inactive). The result for `CCn1c(=O)cc(OCC(=O)NCc2ccccc2Cl)c2ccccc21` reads 40% (active). Next, `O=C(COc1ccccc1)Nc1ccccc1OCc1cc(=O)n2ccccc2n1`: 78% (inactive); `Cc1cc(=O)n(Cc2ccccc2)c2c1c(C)nn2-c1ccccc1`: 89% (inactive).
